Results on one sequence are retold here after publication PMC7862700, “An all-to-all approach to the identification of sequence-specific readers for epigenetic DNA modifications on cytosine”.

What all share (assay): DAPPL (digital affinity profiling via proximity ligation, sequencing); 10 mM Tris-HCl pH 7.5, 50 mM NaCl, 1 mM DTT, 4% glycerol, room temperature, 30 min; GST-TFs on glutathione beads, 16-mer random dsDNA library, 0.1% formaldehyde crosslink after washing; high values mean tight binding
The target in one experiment is T1, FLI1 (Homo sapiens, UniProt Q01543 1-452).
T1 sequence: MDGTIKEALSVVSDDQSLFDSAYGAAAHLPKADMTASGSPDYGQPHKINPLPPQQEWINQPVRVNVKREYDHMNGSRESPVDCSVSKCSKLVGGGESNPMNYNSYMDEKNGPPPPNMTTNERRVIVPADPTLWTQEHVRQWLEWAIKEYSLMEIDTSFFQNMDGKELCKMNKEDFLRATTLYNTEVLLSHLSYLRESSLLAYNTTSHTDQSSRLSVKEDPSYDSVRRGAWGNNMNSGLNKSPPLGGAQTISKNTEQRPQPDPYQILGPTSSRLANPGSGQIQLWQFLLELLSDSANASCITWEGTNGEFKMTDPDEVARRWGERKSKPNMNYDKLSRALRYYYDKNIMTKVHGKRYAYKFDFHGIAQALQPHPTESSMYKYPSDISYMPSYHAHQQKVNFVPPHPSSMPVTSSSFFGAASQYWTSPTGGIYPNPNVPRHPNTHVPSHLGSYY
The note with it: protein: recombinant; tags: N-terminal GST; dsDNA, one strand shown. The method in brief:
(§1)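 Binding signal is given per hexamer as its read frequency for a factor divided by its frequency in the tag-only sample. GST-fused human transcription factors were expressed in yeast, captured on glutathione beads, barcoded with DNA and pooled with that sample, then incubated with 200 nmole of a 16-mer random double-stranded DNA library in Tris/NaCl/DTT/glycerol buffer for 30 min at room temperature. The pools were then washed, crosslinked, proximity-ligated, amplified by PCR and sequenced on an Illumina NextSeq500.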

The target of a further experiment is T2, ELK1 (Homo sapiens, UniProt P19419 1-428).
T2 sequence: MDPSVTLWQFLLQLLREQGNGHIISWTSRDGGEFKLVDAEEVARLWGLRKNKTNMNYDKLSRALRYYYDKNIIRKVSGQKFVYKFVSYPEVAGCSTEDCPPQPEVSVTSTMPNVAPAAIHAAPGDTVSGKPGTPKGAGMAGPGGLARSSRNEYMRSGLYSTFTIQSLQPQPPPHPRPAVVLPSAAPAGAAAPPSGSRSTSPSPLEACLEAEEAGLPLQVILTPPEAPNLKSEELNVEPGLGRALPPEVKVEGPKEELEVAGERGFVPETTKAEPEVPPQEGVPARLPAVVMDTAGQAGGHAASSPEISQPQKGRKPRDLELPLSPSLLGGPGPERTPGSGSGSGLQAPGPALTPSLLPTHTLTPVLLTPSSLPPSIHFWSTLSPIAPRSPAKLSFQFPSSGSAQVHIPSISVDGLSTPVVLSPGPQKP
To be noted: protein: recombinant; tags: N-terminal GST; dsDNA, one strand shown. An outline of the steps: as §1

The target of another experiment is T3, GABPA (Homo sapiens, UniProt Q06546 1-454).
T3 sequence: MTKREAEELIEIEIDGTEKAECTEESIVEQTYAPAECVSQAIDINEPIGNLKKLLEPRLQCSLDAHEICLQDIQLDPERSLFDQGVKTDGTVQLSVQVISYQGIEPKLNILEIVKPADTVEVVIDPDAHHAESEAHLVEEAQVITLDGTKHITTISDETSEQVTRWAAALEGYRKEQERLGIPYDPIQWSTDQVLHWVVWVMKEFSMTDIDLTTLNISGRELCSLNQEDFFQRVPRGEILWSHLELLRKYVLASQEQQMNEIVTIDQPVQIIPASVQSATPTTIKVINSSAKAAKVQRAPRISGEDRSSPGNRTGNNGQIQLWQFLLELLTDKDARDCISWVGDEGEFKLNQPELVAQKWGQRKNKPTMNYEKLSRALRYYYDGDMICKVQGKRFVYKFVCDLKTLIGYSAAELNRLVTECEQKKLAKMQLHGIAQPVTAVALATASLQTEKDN
The note with it: protein: recombinant; tags: N-terminal GST; dsDNA, one strand shown. The method in brief:
as §1

In the next experiment the target is T4, ERG (Homo sapiens, UniProt P11308 1-479).
T4 sequence: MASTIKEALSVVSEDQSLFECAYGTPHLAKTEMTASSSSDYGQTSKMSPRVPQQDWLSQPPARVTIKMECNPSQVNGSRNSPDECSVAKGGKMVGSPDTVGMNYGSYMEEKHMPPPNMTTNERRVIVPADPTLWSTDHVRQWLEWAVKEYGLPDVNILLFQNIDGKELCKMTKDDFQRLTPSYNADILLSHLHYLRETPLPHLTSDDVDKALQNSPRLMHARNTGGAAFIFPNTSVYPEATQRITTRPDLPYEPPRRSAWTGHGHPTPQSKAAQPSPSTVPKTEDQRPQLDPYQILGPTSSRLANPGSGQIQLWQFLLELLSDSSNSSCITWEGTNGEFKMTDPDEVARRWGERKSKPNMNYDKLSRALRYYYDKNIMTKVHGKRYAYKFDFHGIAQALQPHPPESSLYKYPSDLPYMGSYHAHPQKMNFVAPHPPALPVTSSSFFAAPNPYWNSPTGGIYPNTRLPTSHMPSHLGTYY
To be noted: protein: recombinant; tags: N-terminal GST; dsDNA, one strand shown. The method in brief:
as §1

The target of a further experiment is ELF1 (Homo sapiens, UniProt P32519 1-619). The note with it: protein: recombinant; tags: N-terminal GST; dsDNA, one strand shown. An outline of the steps:
as §1

In the next experiment the target is T5, EHF (Homo sapiens, UniProt Q9NZC4 1-300).
T5 sequence: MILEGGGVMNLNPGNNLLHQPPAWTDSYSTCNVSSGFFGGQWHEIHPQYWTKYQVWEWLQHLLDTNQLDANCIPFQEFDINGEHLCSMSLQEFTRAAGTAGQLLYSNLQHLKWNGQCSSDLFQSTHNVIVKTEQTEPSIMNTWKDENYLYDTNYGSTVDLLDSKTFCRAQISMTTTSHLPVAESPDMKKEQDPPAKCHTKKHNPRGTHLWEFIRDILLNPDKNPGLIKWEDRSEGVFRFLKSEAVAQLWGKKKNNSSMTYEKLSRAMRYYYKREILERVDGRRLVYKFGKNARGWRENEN
The note with it: protein: recombinant; tags: N-terminal GST; dsDNA, one strand shown. The method in brief: as §1

In the next experiment the target is SPI1 (Homo sapiens, UniProt P17947 1-270). To be noted: protein: recombinant; tags: N-terminal GST; dsDNA, one strand shown. An outline of the steps: as §1
A further experiment concerns the target SPIB (Homo sapiens, UniProt Q01892 1-262). To be noted: protein: recombinant; tags: N-terminal GST; dsDNA, one strand shown. The method in brief:
as §1

A further experiment has as its target T6, ELK3 (Homo sapiens, UniProt P41970 1-407).
T6 sequence: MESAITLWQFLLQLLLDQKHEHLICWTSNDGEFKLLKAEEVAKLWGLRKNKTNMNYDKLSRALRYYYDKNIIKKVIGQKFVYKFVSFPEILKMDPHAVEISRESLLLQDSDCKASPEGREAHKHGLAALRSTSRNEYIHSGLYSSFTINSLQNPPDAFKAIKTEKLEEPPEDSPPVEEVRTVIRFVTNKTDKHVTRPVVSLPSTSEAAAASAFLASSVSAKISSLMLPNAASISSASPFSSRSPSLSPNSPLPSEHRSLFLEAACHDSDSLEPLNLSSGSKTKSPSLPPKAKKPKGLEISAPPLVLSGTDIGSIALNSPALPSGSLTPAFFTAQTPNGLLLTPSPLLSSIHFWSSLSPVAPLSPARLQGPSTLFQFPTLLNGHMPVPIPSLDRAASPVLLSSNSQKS
To be noted: protein: recombinant; tags: N-terminal GST; dsDNA, one strand shown. The method in brief: as §1

A further experiment has as its target T7, FEV (Homo sapiens, UniProt Q99581 1-238).
T7 sequence: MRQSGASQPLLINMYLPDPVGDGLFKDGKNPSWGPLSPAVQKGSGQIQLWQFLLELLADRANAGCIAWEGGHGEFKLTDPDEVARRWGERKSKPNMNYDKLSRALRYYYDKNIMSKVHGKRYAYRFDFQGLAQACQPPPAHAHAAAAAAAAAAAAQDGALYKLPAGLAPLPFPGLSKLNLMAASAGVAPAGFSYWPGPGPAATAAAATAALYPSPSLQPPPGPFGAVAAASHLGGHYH
To be noted: protein: recombinant; tags: N-terminal GST; dsDNA, one strand shown. An outline of the steps:
as §1

The next experiment concerns the target ETV5 (Homo sapiens, UniProt P41161 1-510). To be noted: protein: recombinant; tags: N-terminal GST; dsDNA, one strand shown. An outline of the steps: as §1
The next experiment addresses HSF1 (Homo sapiens, UniProt Q00613 1-529). The note with it: protein: recombinant; tags: N-terminal GST; chain copies: 3; dsDNA, one strand shown. An outline of the steps: as §1
For the next experiment, the target named is T8, SPIC (Homo sapiens, UniProt Q8N5J4 1-248).
T8 sequence: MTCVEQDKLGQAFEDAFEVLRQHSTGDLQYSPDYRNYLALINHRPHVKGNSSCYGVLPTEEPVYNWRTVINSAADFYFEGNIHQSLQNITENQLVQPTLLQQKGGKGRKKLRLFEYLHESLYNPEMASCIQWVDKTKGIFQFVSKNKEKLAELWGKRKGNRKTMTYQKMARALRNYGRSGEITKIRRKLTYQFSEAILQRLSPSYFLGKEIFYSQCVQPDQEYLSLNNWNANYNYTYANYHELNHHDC
The note with it: protein: recombinant; tags: N-terminal GST; dsDNA, one strand shown. The method in brief:
as §1

The next experiment concerns the target ELF4 (Homo sapiens, UniProt Q99607 1-663). The note with it: protein: recombinant; tags: N-terminal GST; dsDNA, one strand shown. An outline of the steps:
as §1

A further experiment has as its target T9, ELK4 (Homo sapiens, UniProt P28324-2 1-405).
T9 sequence: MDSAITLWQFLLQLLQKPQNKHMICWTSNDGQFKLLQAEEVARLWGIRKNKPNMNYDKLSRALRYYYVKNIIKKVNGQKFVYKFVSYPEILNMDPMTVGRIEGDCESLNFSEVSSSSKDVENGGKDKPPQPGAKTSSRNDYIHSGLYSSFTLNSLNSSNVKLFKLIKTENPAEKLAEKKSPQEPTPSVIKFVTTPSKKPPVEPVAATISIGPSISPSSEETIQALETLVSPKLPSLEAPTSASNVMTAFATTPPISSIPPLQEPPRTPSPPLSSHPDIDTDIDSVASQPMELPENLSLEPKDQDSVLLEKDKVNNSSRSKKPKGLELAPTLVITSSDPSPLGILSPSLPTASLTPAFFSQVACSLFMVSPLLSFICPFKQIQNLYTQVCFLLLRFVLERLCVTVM
The note with it: protein: recombinant; tags: N-terminal GST; dsDNA, one strand shown. An outline of the steps: as §1

The target of another experiment is T10, ETV2 (Homo sapiens, UniProt O00321 1-342).
T10 sequence: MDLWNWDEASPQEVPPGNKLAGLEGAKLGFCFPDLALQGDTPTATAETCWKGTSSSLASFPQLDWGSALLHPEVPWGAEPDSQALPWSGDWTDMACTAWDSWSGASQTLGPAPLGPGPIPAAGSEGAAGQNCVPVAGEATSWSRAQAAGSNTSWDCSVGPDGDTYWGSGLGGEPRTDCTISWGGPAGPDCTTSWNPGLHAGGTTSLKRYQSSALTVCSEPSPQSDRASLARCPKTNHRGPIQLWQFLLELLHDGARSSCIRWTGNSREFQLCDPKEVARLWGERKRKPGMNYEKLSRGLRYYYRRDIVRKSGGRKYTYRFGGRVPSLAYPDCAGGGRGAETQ
To be noted: protein: recombinant; tags: N-terminal GST; dsDNA, one strand shown. The method in brief: as §1

Another experiment addresses T11, ELF3 (Homo sapiens, UniProt P78545 1-371).
T11 sequence: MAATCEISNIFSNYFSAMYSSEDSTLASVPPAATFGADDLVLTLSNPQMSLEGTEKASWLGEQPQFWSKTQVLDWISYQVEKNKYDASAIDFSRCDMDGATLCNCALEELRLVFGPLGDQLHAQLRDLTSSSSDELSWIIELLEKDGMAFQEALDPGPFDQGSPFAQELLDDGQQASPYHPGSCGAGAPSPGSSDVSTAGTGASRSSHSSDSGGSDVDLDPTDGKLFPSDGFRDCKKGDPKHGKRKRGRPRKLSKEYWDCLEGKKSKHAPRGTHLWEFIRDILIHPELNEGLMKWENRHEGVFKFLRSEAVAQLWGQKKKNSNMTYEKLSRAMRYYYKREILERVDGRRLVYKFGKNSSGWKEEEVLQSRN
To be noted: protein: recombinant; tags: N-terminal GST; dsDNA, one strand shown. An outline of the steps:
as §1

Another experiment concerns the target CRX (Homo sapiens, UniProt O43186 1-299). To be noted: protein: recombinant; tags: N-terminal GST; dsDNA, one strand shown. An outline of the steps:
as §1

A further experiment concerns the target ETV1 (Homo sapiens, UniProt P50549 1-477). The note with it: protein: recombinant; tags: N-terminal GST; dsDNA, one strand shown. An outline of the steps: as §1

Chain of SPIB (Q01892 whole entry): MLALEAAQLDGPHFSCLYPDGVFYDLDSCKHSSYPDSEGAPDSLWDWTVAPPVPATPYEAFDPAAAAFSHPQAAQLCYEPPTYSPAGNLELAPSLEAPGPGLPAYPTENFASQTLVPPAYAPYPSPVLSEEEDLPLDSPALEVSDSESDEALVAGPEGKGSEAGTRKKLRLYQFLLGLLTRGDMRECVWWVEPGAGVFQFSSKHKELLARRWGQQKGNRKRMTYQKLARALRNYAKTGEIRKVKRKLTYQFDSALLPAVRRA
Chain of ELF4 (Q99607 whole entry): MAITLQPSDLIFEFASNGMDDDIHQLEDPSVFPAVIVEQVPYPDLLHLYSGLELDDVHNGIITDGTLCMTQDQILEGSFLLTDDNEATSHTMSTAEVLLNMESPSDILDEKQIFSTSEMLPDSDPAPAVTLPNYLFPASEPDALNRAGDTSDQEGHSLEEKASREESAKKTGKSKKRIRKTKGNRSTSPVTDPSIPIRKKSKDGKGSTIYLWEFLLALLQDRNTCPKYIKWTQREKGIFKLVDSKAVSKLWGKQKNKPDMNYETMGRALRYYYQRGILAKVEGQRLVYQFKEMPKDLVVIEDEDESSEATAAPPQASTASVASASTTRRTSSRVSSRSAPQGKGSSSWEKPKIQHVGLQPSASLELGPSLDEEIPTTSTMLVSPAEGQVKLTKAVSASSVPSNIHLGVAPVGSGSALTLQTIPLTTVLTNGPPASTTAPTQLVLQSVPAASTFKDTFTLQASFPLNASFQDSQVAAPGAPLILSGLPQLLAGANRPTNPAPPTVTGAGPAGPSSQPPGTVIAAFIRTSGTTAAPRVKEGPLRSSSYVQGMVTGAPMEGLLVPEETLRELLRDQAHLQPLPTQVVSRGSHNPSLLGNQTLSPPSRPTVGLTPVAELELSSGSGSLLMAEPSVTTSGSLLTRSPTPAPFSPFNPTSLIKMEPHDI
Chain of ETV5 (P41161 whole entry): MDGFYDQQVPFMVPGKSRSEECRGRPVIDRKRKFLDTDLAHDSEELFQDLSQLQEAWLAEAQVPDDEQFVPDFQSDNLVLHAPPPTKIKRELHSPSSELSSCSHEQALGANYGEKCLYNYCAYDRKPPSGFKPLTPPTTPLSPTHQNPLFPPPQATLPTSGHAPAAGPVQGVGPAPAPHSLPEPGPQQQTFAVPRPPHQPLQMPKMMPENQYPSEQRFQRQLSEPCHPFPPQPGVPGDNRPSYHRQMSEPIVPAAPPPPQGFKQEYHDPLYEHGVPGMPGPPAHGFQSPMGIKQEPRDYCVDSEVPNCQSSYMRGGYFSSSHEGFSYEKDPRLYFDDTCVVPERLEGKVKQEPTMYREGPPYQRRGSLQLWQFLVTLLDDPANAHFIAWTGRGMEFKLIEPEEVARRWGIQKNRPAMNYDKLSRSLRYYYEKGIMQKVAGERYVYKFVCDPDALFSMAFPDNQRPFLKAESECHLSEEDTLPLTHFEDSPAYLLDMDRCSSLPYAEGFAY
Chain of ETV1 (P50549 whole entry): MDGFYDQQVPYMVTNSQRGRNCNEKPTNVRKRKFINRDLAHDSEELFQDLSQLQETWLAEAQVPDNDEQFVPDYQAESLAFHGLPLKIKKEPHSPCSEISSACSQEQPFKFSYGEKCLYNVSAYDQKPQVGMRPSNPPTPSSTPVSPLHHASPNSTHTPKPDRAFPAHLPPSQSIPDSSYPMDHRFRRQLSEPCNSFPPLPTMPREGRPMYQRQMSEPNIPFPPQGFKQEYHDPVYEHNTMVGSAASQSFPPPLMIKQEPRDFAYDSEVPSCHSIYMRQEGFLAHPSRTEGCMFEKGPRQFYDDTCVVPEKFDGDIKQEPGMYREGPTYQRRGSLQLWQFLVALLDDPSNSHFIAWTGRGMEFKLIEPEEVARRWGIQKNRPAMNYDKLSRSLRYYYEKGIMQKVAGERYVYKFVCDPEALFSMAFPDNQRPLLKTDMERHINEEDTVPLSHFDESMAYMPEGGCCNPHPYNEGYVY
Chain of ELF1 (P32519 whole entry): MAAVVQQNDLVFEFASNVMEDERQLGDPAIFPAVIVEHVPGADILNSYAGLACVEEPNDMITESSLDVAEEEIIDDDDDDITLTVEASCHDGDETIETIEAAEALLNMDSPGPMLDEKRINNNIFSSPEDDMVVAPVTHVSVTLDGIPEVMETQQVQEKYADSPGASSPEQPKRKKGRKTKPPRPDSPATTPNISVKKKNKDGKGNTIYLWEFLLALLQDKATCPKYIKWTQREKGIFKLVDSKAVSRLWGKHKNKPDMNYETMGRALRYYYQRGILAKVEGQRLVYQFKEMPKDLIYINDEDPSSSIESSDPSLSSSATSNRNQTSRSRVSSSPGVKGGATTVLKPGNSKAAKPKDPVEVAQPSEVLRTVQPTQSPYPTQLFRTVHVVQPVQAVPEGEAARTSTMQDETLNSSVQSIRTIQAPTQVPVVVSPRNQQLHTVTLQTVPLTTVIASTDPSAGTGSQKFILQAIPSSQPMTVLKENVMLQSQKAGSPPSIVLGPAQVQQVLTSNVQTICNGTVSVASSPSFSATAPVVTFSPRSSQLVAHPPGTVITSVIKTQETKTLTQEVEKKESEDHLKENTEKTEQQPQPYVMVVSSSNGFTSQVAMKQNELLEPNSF
Chain of CRX (O43186 whole entry): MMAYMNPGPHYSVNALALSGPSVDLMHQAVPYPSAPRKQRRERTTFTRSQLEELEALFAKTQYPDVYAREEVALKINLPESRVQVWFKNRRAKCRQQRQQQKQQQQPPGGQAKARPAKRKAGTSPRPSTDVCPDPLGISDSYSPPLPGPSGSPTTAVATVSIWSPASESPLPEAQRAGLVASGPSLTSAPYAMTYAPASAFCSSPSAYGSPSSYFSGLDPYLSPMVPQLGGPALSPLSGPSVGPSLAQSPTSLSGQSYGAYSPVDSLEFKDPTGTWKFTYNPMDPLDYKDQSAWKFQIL
Chain of HSF1 (Q00613 whole entry): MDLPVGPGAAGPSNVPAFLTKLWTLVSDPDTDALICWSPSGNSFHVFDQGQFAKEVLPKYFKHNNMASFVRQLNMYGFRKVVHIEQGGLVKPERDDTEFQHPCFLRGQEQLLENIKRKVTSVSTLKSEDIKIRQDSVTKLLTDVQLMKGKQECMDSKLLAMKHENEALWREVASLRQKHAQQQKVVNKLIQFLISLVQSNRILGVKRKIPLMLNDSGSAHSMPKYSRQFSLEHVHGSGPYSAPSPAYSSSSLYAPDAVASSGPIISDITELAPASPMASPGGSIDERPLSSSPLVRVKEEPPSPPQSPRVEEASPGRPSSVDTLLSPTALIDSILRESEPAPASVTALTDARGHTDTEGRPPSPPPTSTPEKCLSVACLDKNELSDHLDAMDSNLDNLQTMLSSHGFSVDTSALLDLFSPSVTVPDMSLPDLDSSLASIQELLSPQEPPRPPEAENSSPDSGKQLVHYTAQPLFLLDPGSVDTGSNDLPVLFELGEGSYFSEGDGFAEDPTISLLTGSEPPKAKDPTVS

With ACTCCC, the binding signal in the experiment with FLI1 was 1.52 fold enrichment (6-mer frequency, TF over GST control); with ELK1, 1.2 fold enrichment (6-mer frequency, TF over GST control); in the experiment with GABPA, 1.42 fold enrichment (6-mer frequency, TF over GST control); with ERG, 1.45 fold enrichment (6-mer frequency, TF over GST control); in the experiment with ELF1, 1.46 fold enrichment (6-mer frequency, TF over GST control); with EHF it was 1.38 fold enrichment (6-mer frequency, TF over GST control). The binding signal in the experiment with SPI1 was 1.38 fold enrichment (6-mer frequency, TF over GST control); with SPIB, 1.42 fold enrichment (6-mer frequency, TF over GST control); with ELK3 it was 1.43 fold enrichment (6-mer frequency, TF over GST control); with FEV it was 1.32 fold enrichment (6-mer frequency, TF over GST control); with ETV5 it was 1.42 fold enrichment (6-mer frequency, TF over GST control); in the experiment with HSF1 it was 1.15 fold enrichment (6-mer frequency, TF over GST control). Also, the binding signal is 1.46 fold enrichment (6-mer frequency, TF over GST control) with SPIC; 1.31 fold enrichment (6-mer frequency, TF over GST control) in the experiment with ELF4; 1.32 fold enrichment (6-mer frequency, TF over GST control) with ELK4; 1.11 fold enrichment (6-mer frequency, TF over GST control) with ETV2; 1.25 fold enrichment (6-mer frequency, TF over GST control) with ELF3; 1.13 fold enrichment (6-mer frequency, TF over GST control) in the experiment with CRX. The binding signal with ETV1 was 1.25 fold enrichment (6-mer frequency, TF over GST control).
